# Reference: publication PMC4336329 (PLoS ONE, 2015)
# Screen size: about 310,000 compounds; about 14,000 (4.5%) showed an effect of 50% or more. The effect is printed as a negative number. The entries come from a sample that favours strong results as a whole.
# Biological target: human ether-à-go-go-related gene (hERG) potassium channel (human, UniProt Q12809)
# Assay: primary screen, population patch clamp on CHO cells stably expressing hERG; higher = less effect of the substance
# 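Also: peak tail current of the secondary pulse compared with the same well before compound.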
# human ether-à-go-go-related gene (hERG) potassium channel, sequence (Q12809 whole entry, looked up): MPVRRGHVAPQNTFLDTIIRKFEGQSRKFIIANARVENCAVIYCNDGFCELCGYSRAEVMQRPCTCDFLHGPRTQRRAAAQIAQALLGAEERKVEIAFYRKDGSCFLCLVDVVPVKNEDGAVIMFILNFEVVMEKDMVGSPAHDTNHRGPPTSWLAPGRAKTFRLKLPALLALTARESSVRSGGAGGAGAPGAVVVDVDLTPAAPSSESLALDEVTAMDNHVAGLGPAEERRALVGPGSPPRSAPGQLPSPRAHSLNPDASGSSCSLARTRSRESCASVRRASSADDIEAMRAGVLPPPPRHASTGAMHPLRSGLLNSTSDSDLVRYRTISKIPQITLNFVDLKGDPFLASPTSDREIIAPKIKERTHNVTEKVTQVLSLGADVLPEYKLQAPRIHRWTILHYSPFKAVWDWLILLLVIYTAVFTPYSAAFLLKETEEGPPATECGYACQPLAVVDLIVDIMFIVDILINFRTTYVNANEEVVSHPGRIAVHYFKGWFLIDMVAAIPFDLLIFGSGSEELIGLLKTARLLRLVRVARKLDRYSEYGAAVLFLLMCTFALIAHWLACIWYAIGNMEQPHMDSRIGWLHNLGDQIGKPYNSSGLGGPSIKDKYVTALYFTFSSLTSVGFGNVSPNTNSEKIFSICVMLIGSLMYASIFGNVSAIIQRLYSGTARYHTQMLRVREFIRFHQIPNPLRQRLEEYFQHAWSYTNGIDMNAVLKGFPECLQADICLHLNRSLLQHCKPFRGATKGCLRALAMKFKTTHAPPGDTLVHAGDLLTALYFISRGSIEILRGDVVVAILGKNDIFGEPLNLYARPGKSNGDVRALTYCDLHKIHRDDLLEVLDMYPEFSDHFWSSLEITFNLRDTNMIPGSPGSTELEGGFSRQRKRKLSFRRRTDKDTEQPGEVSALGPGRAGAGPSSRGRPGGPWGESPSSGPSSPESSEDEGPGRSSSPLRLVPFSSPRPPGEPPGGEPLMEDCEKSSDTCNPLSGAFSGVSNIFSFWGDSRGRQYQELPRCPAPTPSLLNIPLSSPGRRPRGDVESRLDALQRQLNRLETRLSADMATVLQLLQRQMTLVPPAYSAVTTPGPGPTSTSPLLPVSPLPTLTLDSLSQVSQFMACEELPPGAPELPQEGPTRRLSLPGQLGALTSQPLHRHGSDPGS
row,Compound,"hERG current change (%, negative = inhibition) at 10uM [%]"
1,O=C(CNC(=O)Cc1ccccc1)NCC(=O)OCc1ccc(C(=O)c2ccccc2)cc1,-5.33
2,Cc1ccc(NCc2nnc(SCC(=O)Nc3ccccc3)n2CC2CCCO2)c(C)c1 (centres unmarked),-0.0882
3,CCOc1ccc(CNC(=O)CCCn2nc(CC)n3c(cc4occc43)c2=O)cc1,-24.7
4,Cc1nc2ccccn2c1C(=O)NNC(=O)Nc1cccc(C(F)(F)F)c1,-11
5,CCCN1CCN(CCCNC(=O)c2cc3c(s2)-c2c(C)cccc2OC3)CC1,-85.2
6,CCN(Cc1ccncc1)C(=O)c1cccs1,2
7,COc1ccccc1NC(=O)CN1CCC(C(=O)c2ccc(F)cc2)CC1,-38.5
8,O=c1c2ccccc2[nH]c(=S)n1CCCN1CCN(C2CCCCC2)CC1,-53.9
9,Cc1ccc(Cn2nnc3c(=O)n(CC(=O)c4ccccc4)cnc32)cc1,-0.591
10,Cc1cc(C)c(S(=O)(=O)NCc2ccc3c(c2)OCO3)cc1C,-6.86
11,CCOC(=O)N1CCN(CC(=O)Nc2cc(OCC)ccc2OCC)CC1.Cl,-68.1
12,CCOC(=O)Cn1cnc2sc(C(=O)OC)c(C)c2c1=O,11.1
13,CC(C)(C)NC(=O)CN1CCCN(C(=O)c2cccc(S(=O)(=O)N3CCc4ccccc43)c2)CC1,-7.51
14,N#Cc1nc(COc2cccc(Cl)c2)oc1N1CCCC1,-47.5
15,CC(=O)NCCC(=O)Nc1cc(S(=O)(=O)N2CCOCC2)ccc1Oc1ccc(F)cc1,-30.5
16,COc1ccccc1OCC(=O)N(Cc1nc(-c2ccccc2)no1)C(C)C,-12
17,CC(=O)N1CCN(c2nc3ccc([N+](=O)[O-])cc3s2)CC1,-46.6
18,CC1CCC(NC(=O)CCS(=O)(=O)c2ccc3c(c2)CC(C)N3C(=O)C2CC2)CC1 (centres unmarked),7.85
19,CCCC(C)NS(=O)(=O)c1ccccc1 (centres unmarked),-18.4
20,CC(C)c1ccc(-c2csc(NC(=O)c3cccs3)c2C(=O)O)cc1,18.3

row,Compound,"hERG current change (%, negative = inhibition) at 10uM [%]"
1,CCC1CCCCN1CCNS(=O)(=O)c1ccc2c(c1)CCN2C(C)=O (centres unmarked),-1.09
2,COc1ccc(OCC(=O)NCc2ccc(Cl)cc2)cc1,1.55
3,CC(C)(C)c1nnc(NS(=O)(=O)c2ccc([N+](=O)[O-])cc2)s1,28.3
4,c1ccc2c(c1)OCCOCCOCCOCCOc1ccccc1OCCOCCOCCO2,-62.1
5,Cc1cc(C(=O)N2CCCC(N3CCN(c4ccc(F)cc4)CC3)C2)no1 (centres unmarked),-37.7
6,Cc1ccc2[nH]c3c(=O)n(CC(=O)N4CCN(C)CC4)ncc3c2c1,-1.46
7,O=C(O)CC/C(=N\NC(=O)CNC(=O)c1ccc(F)cc1)c1ccccc1,9.42
8,COc1cccc(C2C(C(=O)c3sc(C)nc3C)=C(O)C(=O)N2CCN2CCOCC2)c1 (centres unmarked),10.8
9,COc1cccc(Cl)c1NC(=O)N1CCN(c2ccnc3cc(Cl)ccc23)CC1,-44.1
10,CCc1ccc(-n2c(=O)c3ccc(C(=O)NCCc4ccccc4)cc3n(CC(N)=O)c2=O)cc1,14.6
11,C=CCn1c(O)c(C=Nc2c(C)n(C)n(-c3ccccc3)c2=O)c(=O)[nH]c1=O,-81.6
12,O=c1c2[nH]c3ccc(F)cc3c2ncn1CCCn1ccnc1,-61.1
13,COc1ccc(-n2c(=O)[nH]c3cc(C(=O)NCCc4ccc(OC)c(OC)c4)ccc3c2=O)c(OC)c1,18.5
14,O=C(CCNC(=O)c1ccccc1Cl)Nc1cccc(S(=O)(=O)N2CCOCC2)c1,0.307
15,O=C(OCC(=O)N1CCc2ccccc2C1)c1ccc(N2CCOCC2)c([N+](=O)[O-])c1,-51
16,CC12CCC(=O)N1C(C(=O)Nc1ccc(S(=O)(=O)N3CCCCC3)cc1)CS2 (centres unmarked),-5.09
17,Cc1ccc(S(=O)(=O)N2CCN(c3ccc([N+](=O)[O-])c4cccnc34)CC2)cc1,-9.52
18,O=C1/C(=C\c2ccc(Br)o2)SC(=Nc2ccccc2)N1c1ccccc1,-10.1
19,C[C@@H](CN1CCC(Cc2ccccc2)CC1)[C@@H](O)c1ccc(O)cc1.Cl,-71.3
20,CN1c2ccccc2-c2nc3ccccc3n2C1c1ccco1 (centres unmarked),-15.3

row,Compound,"hERG current change (%, negative = inhibition) at 10uM [%]"
1,O=C(CSc1ccc(-c2ccco2)nn1)Nc1ccc(F)cc1F,-65.8
2,OC1(c2ccccc2F)CCN(Cc2nnnn2Cc2ccc(F)cc2)CC1,8.52
3,Cc1noc2ncnc(N3CCN(c4ccc(F)cc4)CC3)c12,-38.3
4,O=C(COc1ccc(F)cc1)Nc1c(C(=O)N2CCC(N3CCCCC3)CC2)oc2ccccc12,-81.1
5,Cn1nccc1C(=O)NC1CCN(Cc2ccccc2)CC1,-14.4
6,COc1ccc(C2CC(c3cccs3)=NN2C(=O)CSc2nc3ccccc3s2)cc1 (centres unmarked),-6.91
7,COC(=O)COc1ccc2c(-c3ccc(OC)cc3)cc(=O)oc2c1,-39.2
8,CCN(CC)c1ccc(CNc2ccc3c(c2)ncn3C(C)(C)C)cc1,1.91
9,Cl.N=C(N)SCc1ccc(O)c([N+](=O)[O-])c1,-0.169
10,CC(=O)c1cccc(CN(C)CC2CCCN(CCc3ccccc3C)C2)c1 (centres unmarked),-28.8
11,COc1cc(NC(=O)c2c3c(nc4ccccc24)CCC3)cc(OC)c1,11.3
12,Cc1nonc1OC(C)CNc1ccc([N+](=O)[O-])cc1 (centres unmarked),-58.7
13,CN1CCN(S(=O)(=O)c2ccc(Cl)c3ccccc23)CC1,-1.62
14,CCn1c(C)nc2cc(C(=O)NNC(=S)Nc3ccc(F)cc3)ccc21,15.9
15,Cc1ccc(N2CC(C(=O)OCC(=O)c3ccc[nH]3)CC2=O)cc1 (centres unmarked),-24.2
16,C=CCOc1ccccc1CNc1cccc(F)c1,14.2
17,O=C(NN1CC(C(=O)OCc2ccc(Cl)cc2Cl)CC1=O)c1ccccc1 (centres unmarked),-16.5
18,Cc1ccc(CSCC(=O)N(C)CC(=O)Nc2ccc(C)cc2)cc1,-2.48
19,CCOc1ccc(N2CC(C(=O)NCCc3ccc(F)cc3)CC2=O)cc1 (centres unmarked),-65.8
